# Measured values published in the supplement of paper PMC8728848.
# This is one part of a sample in which the strongest signals are shown more often than they occur.
# What was measured:
# Assay in all cases: glycan array binding signal (z-score within array); higher = stronger binding
# Settings in all cases: glycan notation: IUPAC condensed, linker removed
# [1] = target: Fuc(a1-2)Gal(b1-3)GalNAc(b1-3)Gal
# How it was run: (§1)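 Glycan array data came from 3228 arrays in the Consortium for Functional Glycomics database, and only arrays with an available protein sequence were kept. Glycan names were put into IUPAC-condensed notation, and columns mapping to the same glycan were averaged. The binding signal is a within-array Z-score, averaged across arrays of one protein sequence run at different concentrations or buffers and across linkers. A negative Z-score can be read as non-binding.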
# [2] = target: Fuc(a1-2)Gal(b1-3)[Fuc(a1-4)]GlcNAc
# How it was run: as §1
# [3] = target: Fuc(a1-2)Gal(b1-4)Glc
# How it was run: as §1
# [4] = target: Fuc(a1-2)Gal(b1-4)GlcNAc(b1-3)Gal(b1-4)GlcNAc
# How it was run: as §1
# [5] = target: Fuc(a1-2)Gal(b1-4)[Fuc(a1-3)]GalNAc(b1-3)Gal(b1-4)[Fuc(a1-3)]GlcNAc
# How it was run: as §1
# [6] = target: Fuc(a1-2)[Gal(a1-3)]Gal
# How it was run: as §1
# [7] = target: Fuc(a1-2)[Gal(a1-3)]Gal(b1-4)Glc
# How it was run: as §1
# [8] = target: Fuc(a1-2)[GalNAc(a1-3)]Gal(b1-3)GlcNAc
# How it was run: as §1
# [9] = target: Fuc(a1-3)GlcNAc
# How it was run: as §1
# [10] = target: Gal(a1-3)[Gal(a1-4)]Gal(b1-4)GlcNAc
# How it was run: as §1
# [11] = target: Gal(a1-4)Gal(b1-4)GalNAc
# How it was run: as §1
# [12] = target: Gal(b1-3)[GlcNAc(b1-6)]GalNAc
# How it was run: as §1
# [13] = target: Gal(b1-4)GlcNAc
# How it was run: as §1
# [14] = target: Gal3S(b1-4)Glc6S
# How it was run: as §1
# [15] = target: Gal3S6S(b1-4)GlcNAc6S
# How it was run: as §1
# [16] = target: Gal6S(b1-4)Glc6S
# How it was run: as §1
# [17] = target: GalNAc(a1-3)Gal
# How it was run: as §1
# [18] = target: Glc(a1-4)Glc
# How it was run: as §1
# [19] = target: GlcNAc(b1-2)Gal(b1-3)GlcNAc
# How it was run: as §1
# [20] = target: Man(a1-2)Man(a1-2)Man(a1-3)Man
# How it was run: as §1
# [21] = target: Man(a1-2)Man(a1-2)Man(a1-3)[Man(a1-2)Man(a1-6)[Man(a1-3)]Man(a1-6)]Man(b1-4)GlcNAc(b1-4)GlcNAc
# How it was run: as §1
# [22] = target: Man(a1-3)[Man(a1-6)]Man
# How it was run: as §1
# [23] = target: Neu5Ac(a2-3)Gal(b1-3)[Fuc(a1-4)]GlcNAc
# How it was run: as §1
# [24] = target: Neu5Ac(a2-3)Gal(b1-4)[Fuc(a1-3)]GlcNAc6S
# How it was run: as §1
# [25] = target: Neu5Ac(a2-3)[GalNAc(b1-4)]Gal(b1-4)Glc
# How it was run: as §1
binder,measurement,setting,value
"TLEC1 (Arabidopsis thaliana), Q9C5Q9 (protein) MSGASSVSSICSSNVSLIPTGPQVFINFRGKDLRKGFMSFLKPALKKEKINVFIDEQEERGKYLISLFDTIGESKIALVIFSEGYCESHWCMDELVKIKEYMDQNRLIIIPIFYRLDLDVVKDLTGKFGDNFWDLVDKYQPEPKKLHKWTEALFSVCELFSLILPKHSDISDRDFVKSIVKAVKKVQKNFFQRRNGEIEYQDFSVPACKLTITMHESPNEEAVQVTVLNEFYQMKNQSPVPSYEFKFWVDLTRPKGNVFMIDARDLSIAWSEDSNHWTWLPLPNQNSNESVMEIAFLKSASWLDVAGKFDTRYLTPRTRYEVVFVVKLEYTFEWETLVKLKLDLPNTWEKPQEQSVDMFDYISDQWLDIPVGEFTTSKKNVGEISFAMYEHECQLWKSGLFVKGVTIRPKY",glycan array binding signal (z-score),[1],0.538
same,glycan array binding signal (z-score),[2],-0.075
same,glycan array binding signal (z-score),[3],1.08
same,glycan array binding signal (z-score),[4],0.966
same,glycan array binding signal (z-score),[5],1.49
same,glycan array binding signal (z-score),[6],-0.268
same,glycan array binding signal (z-score),[7],-0.089
same,glycan array binding signal (z-score),[8],0.897
same,glycan array binding signal (z-score),[9],1.82
same,glycan array binding signal (z-score),[10],-0.228
same,glycan array binding signal (z-score),[11],-0.13
same,glycan array binding signal (z-score),[12],-0.317
same,glycan array binding signal (z-score),[13],-0.385
same,glycan array binding signal (z-score),[14],1.16
same,glycan array binding signal (z-score),[15],12.3
same,glycan array binding signal (z-score),[16],1.65
same,glycan array binding signal (z-score),[17],-0.288
same,glycan array binding signal (z-score),[18],-0.148
same,glycan array binding signal (z-score),[19],-0.386
same,glycan array binding signal (z-score),[20],-0.005
same,glycan array binding signal (z-score),[21],-0.509
same,glycan array binding signal (z-score),[22],-0.105
same,glycan array binding signal (z-score),[23],-0.525
same,glycan array binding signal (z-score),[24],-0.464
same,glycan array binding signal (z-score),[25],-0.46
